Screening results: PubChem BioAssay, several laboratories
Only some compounds are listed: those with a hit (about 0.5% of all), similar ones and a draw of the others.
E coli growth-1 – blocks Escherichia coli growth; OD600 absorbance (no concentration beside the values); 330,000 compounds, 0.21% hits; OD600, 23 h; active compounds read low; AID 1053175;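 active means OD600 absorbance below the run mean of sample wells minus 3.6 SD, in any replicate, cut at about 0.56 in these data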
Tat transport – inhibitors of E. coli Tat protein transport | inhibition, % at 10 µM | E. coli MC4100 TorA-mCherry Tat export, fluorescence | 340,000 compounds, 0.036% hits;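 active means mean replicate inhibition at least 50% and at least half of replicates individually reaching 50%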;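 further: exported cargo escapes ClpAP degradation while cytoplasmic cargo is degraded and loses fluorescence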
phage Ecoli inh – E. coli growth loss with phage present; growth absorbance; inhibition, % at 11.9 µM; 360,000 compounds, 0.26% hits; in the data active means inhibition above about 11%
AddAB inh – less growth of phage-infected E. coli with AddAB | 330,000 compounds, 0.29% hits | E. coli expressing H. pylori AddAB, absorbance growth | inhibition, % at 11.9 µM | AID 435030; in the data active means inhibition above about 12%
E coli growth-2 – counter-screen for AddAB inhibitors: E. coli growth inhibition; inhibition, % at 11.9 µM; E. coli V3065 growth, OD600 absorbance, 18 h; 330,000 compounds, 0.27% hits; AID 449728;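 active means inhibition above the campaign's mean inhibition across all tested compounds plus 3 SD, cut at about 9.9% in these data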;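 further: uninfected addAB+ strain grown without phage in ampicillin broth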
Numbers stand for hits; n = inactive; x = no result given.

SMILES	E coli growth-1	Tat transport	phage Ecoli inh	AddAB inh	E coli growth-2
CCc1ccc(Nc2n[n+](-c3ccccc3)c(-c3c(Cl)cccc3Cl)s2)cc1	0.467	n	n	n	n
CC(=NNC(=O)CC(C)C)c1ccc(N2CCCCC2)cc1	n	x	x	x	x
Oc1c(Cl)cc(CN2CCCCC2)c2cccnc12	x	n	x	n	10.8
Nc1c(Cl)ncnc1NN=Cc1ccccn1	0.444	x	x	x	x
O=C(Oc1ccc(Cl)c2cccnc12)c1cccc([N+](=O)[O-])c1	0.51	n	n	n	n
O=C1CC(c2ccc(S(=O)(=O)NCc3ccncc3)cc2)CN1 (stereo not drawn)	n	n	12.5	n	n
COc1ccc(C=Nc2c(-c3ccc(OC)cc3)nc3n2CCS3)cc1	n	x	x	x	x
COc1ccc(C=NNc2cn[nH]c(=O)c2Cl)cc1	n	x	x	x	x
COC(=O)c1ccc(C=NOCC(=O)Nc2cc(F)ccc2F)cc1	0.53	x	x	x	x
Cc1cc(C)nc(N=C(N)Nc2ccc(-c3ccccc3)cc2)n1	0.53	x	x	x	x
CCOC(=O)c1sc(NC(=O)Nc2ccccc2)cc1C	0.53	n	n	n	n
Clc1ccc2c(c1)c1ccccc1n2CN1CCOCC1	0.52	n	n	n	n
Cc1ccc(C=NNc2ccc(Cl)c(C(=O)O)c2)s1	n	x	x	x	x
CCOc1ccccc1C=NOCC(=O)NCc1ccc(F)cc1	n	x	x	x	x
NC(N)=N/N=C/c1ccc(OCc2ccc(Cl)cc2)cc1	x	n	n	n	n
Cc1ccc(Nc2cc(C)c3c(O)cccc3n2)cc1C	0.5	n	n	n	n
CC(=CC(=O)OCCCCCCCCC(=O)O)CC1OCC(CC2OC2C(C)C(C)O)C(O)C1O (stereo not drawn)	0.12	x	x	x	x
CCC(=NNC(=O)c1ccc2c(c1)OCO2)c1ccccc1	n	x	x	x	x
O=c1c2ccccc2nc(N/N=C/c2ccc(O)cc2)n1O	x	n	n	n	n
NS(=O)(=O)c1ccc(N=Nc2ccc(O)c3ncccc23)cc1	n	n	n	n	n
COc1ccc(S(=O)(=O)NN=Cc2ccc3c(c2)OCO3)c(OC)c1	n	x	x	x	x
COC(=O)CC=CC(C)C(C=NOC(C)c1cn(C2COCC2O)nn1)NS(=O)(=O)c1ccc(C)cc1 (stereo not drawn)	n	x	x	x	x
CCn1c(CCn2c3ccccc3c3ccccc32)n[nH]c1=S	n	50	n	n	n
COc1ccc(C(NC(=O)c2cccnc2)c2cc(Cl)c3cccnc3c2O)cc1OC (stereo not drawn)	n	n	20	25	23
CCCCc1c(C)c2ccc(OC)c(C(C)=NO)c2oc1=O	n	x	x	x	x
SMILES	E coli growth-1	Tat transport	phage Ecoli inh	AddAB inh	E coli growth-2
CC(=NNC(=O)CNc1ccc(Cl)cc1C)c1ccc(C)cc1	n	x	x	x	x
CCC(C)c1ccc(C(C)NC(=S)NC2CCCCC2)cc1 (stereo not drawn)	x	n	n	n	10.5
CCCc1cc(=O)n2[nH]cc(-c3ccc(Cl)cc3)c2n1	0.35	n	n	x	x
Cc1ccc(-n2c(C)cc(C=NNc3ccc([N+](=O)[O-])cn3)c2C)c(C)c1	n	x	x	x	x
Cc1c(C)c2cccnc2c2ncccc12	0.25	n	x	47	47
COCC(=O)NN=C(C)CC(=O)NCc1ccco1	n	x	x	x	x
NC(=O)C1CCCCNc2c(F)cc([N+](=O)[O-])cc2C(=O)NC(CCCN=C(N)N)C(=O)NCC(=O)N1 (stereo not drawn)	n	x	x	x	x
COc1ccc(NS(=O)(=O)c2ccc(N)cc2)nn1	x	x	x	n	n
Cc1ccc(/C=N/NC(=O)CSc2nnc(-c3ccc(Cl)cc3)n2-c2ccc(Cl)cc2)o1	x	n	n	n	13
CCN1C(=Cc2ccc3ccccc3[n+]2CC)C=Cc2ccccc21	0.493	x	x	x	x
N#CC(C#N)=NNc1ccc([N+](=O)[O-])cc1	0.332	n	n	n	n
Cc1cccc(N2C(=O)Cc3ccccc3C2=O)c1	0.53	n	n	n	n
CCOc1ccc(Nc2nc(NCC3CCCO3)c3ccccc3n2)cc1 (stereo not drawn)	0.49	n	n	n	n
COc1ccc2cc(C(c3nnnn3C3CCCC3)N3CCCCCC3)c3nnnn3c2c1 (stereo not drawn)	n	n	n	n	12
Cc1cc(C)c(S(=O)(=O)/N=C2/C=C(Sc3ncn[nH]3)C(=O)c3ccccc32)cc1C	x	n	11.1	n	n
Nc1nnnn1N=Cc1cc(Cl)cc(Cl)c1OCc1ccc(Cl)cc1Cl	n	x	x	x	x
COC(=O)[C@@]12CCCCN1C(c1ccc(-c3ccc(F)cc3)c(OC)c1)C1C(=O)N(C)C(=O)C12 (stereo partly drawn)	n	x	x	x	x
CN1CCN(Cc2c(C(=O)NN=Cc3cccc(Br)c3)nnn2-c2nonc2N)CC1	n	x	x	x	x
c1ccc2c(NCCCN3CCOCC3)c3ccccc3nc2c1	n	x	n	15	10
O=C(NCc1nc2ccccc2[nH]1)c1cccc(S(=O)(=O)N2CCCC2)c1	n	n	n	n	10
CC(=NNC(=S)NC(C)C)c1ccccc1OC(F)F	n	x	x	x	x
